Reference: PubChem BioAssay AID1159580 (chemical genetic matrix, 2015)
Among all 5,500 compounds or so, about 2,000 (36%) were called active. Not shown: some 18% with an inconclusive outcome. Rule as the data show it: active = normalized growth mostly below about 0.91 (no sharp cut-off); inconclusive = no clear call, values can overlap the other calls; inactive = mostly above about 0.92. Some of the results follow.

Assay: chemical genetic growth profiling, strain panel (AID 1159580);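 also: tested at 20 µM; growth read once vehicle control cultures reached saturation at 30 °C; 1 = growth at the plate median or of vehicle wells; lower values mean less growth of the strain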
Conditions: growth OD

Measured: normalized growth

CO[C@@]1(NC(=O)Cc2cccs2)C(=O)N2C(C(=O)O)=C(COC(N)=O)CS[C@@H]21
inactive: S. cerevisiae deletion strains, locus YJR066W, strain TOR1, stronger effect = lower value 0.995 | S. cerevisiae deletion strains, locus YKL009W, strain mrt4, stronger effect = lower value 1.01 | S. cerevisiae deletion strains, locus YKL068W, stronger effect = lower value 0.992 | S. cerevisiae deletion strains, locus YKL085W, strain MDH1 (second series), stronger effect = lower value 0.992 | S. cerevisiae deletion strains, locus YKL085W, strain MDH1, stronger effect = lower value 0.992 | S. cerevisiae deletion strains, locus YKL160W, strain elf1, stronger effect = lower value 0.927 | S. cerevisiae deletion strains, locus YKL190W, strain CNB1, stronger effect = lower value 1.01 | S. cerevisiae deletion strains, locus YKR001C, strain vps1, stronger effect = lower value 0.995 | S. cerevisiae deletion strains, locus YKR026C, strain gcn3, stronger effect = lower value 0.977 | S. cerevisiae deletion strains, locus YKR091W, strain srl3, stronger effect = lower value 0.971 | S. cerevisiae deletion strains, locus YLL001W, strain dnm1, stronger effect = lower value 0.966 | S. cerevisiae deletion strains, locus YLL026W, stronger effect = lower value 0.986 | S. cerevisiae deletion strains, locus YLL041C, strain sdh2, stronger effect = lower value 0.971 | S. cerevisiae deletion strains, locus YLR027C, strain aat2, stronger effect = lower value 0.985 | S. cerevisiae deletion strains, locus YLR039C, strain RIC1, stronger effect = lower value 0.998 | S. cerevisiae deletion strains, locus YLR058C, strain SHM2, stronger effect = lower value 1.01 | S. cerevisiae deletion strains, locus YLR102C, strain apc9, stronger effect = lower value 0.989 | S. cerevisiae deletion strains, locus YLR113W, strain HOG1, stronger effect = lower value 1.06 | S. cerevisiae deletion strains, locus YLR221C, strain rsa3, stronger effect = lower value 1 | S. cerevisiae deletion strains, locus YLR258W, strain gsy2, stronger effect = lower value 0.976 | S. cerevisiae deletion strains, locus YLR262C, strain YPT6 (second series), stronger effect = lower value 0.98 | S. cerevisiae deletion strains, locus YLR262C, strain YPT6, stronger effect = lower value 1.01 | S. cerevisiae deletion strains, locus YLR268W, strain sec22, stronger effect = lower value 0.993 | S. cerevisiae deletion strains, locus YLR320W, strain mms22, stronger effect = lower value 0.977 | S. cerevisiae deletion strains, locus YLR330W, strain CHS5, stronger effect = lower value 1 | S. cerevisiae deletion strains, locus YLR342W, strain FKS1 (second series), stronger effect = lower value 0.985 | S. cerevisiae deletion strains, locus YLR342W, strain FKS1, stronger effect = lower value 0.953 | S. cerevisiae deletion strains, locus YLR357W, strain rsc2, stronger effect = lower value 0.915 | S. cerevisiae deletion strains, locus YLR370C, strain arc18, stronger effect = lower value 0.961 | S. cerevisiae deletion strains, locus YLR371W, strain rom2, stronger effect = lower value 0.992 | S. cerevisiae deletion strains, locus YLR384C, strain iki3, stronger effect = lower value 0.968 | S. cerevisiae deletion strains, locus YLR418C, strain cdc73, stronger effect = lower value 0.988 | S. cerevisiae deletion strains, locus YML016C, strain PPZ1, stronger effect = lower value 1 | S. cerevisiae deletion strains, locus YML032C, strain rad52, stronger effect = lower value 0.994 | S. cerevisiae deletion strains, locus YML120C, strain ndi1, stronger effect = lower value 0.986 | S. cerevisiae deletion strains, locus YML124C, strain tub3, stronger effect = lower value 0.993 | S. cerevisiae deletion strains, locus YMR058W, strain fet3, stronger effect = lower value 0.984 | S. cerevisiae deletion strains, locus YMR078C, strain ctf18, stronger effect = lower value 0.993 | S. cerevisiae deletion strains, locus YMR125W, strain sto1, stronger effect = lower value 0.963 | S. cerevisiae deletion strains, locus YMR129W, stronger effect = lower value 0.971 | S. cerevisiae deletion strains, locus YMR205C, strain PFK2, stronger effect = lower value 0.988 | S. cerevisiae deletion strains, locus YMR223W, strain ubp8, stronger effect = lower value 0.998 | S. cerevisiae deletion strains, locus YMR231W, strain pep5, stronger effect = lower value 0.98 | S. cerevisiae deletion strains, locus YMR307W, strain GAS1, stronger effect = lower value 0.975 | S. cerevisiae deletion strains, locus YNL067W, strain RPL9B, stronger effect = lower value 1 | S. cerevisiae deletion strains, locus YNL071W, strain lat1, stronger effect = lower value 0.973 | S. cerevisiae deletion strains, locus YNL153C, strain GIM3, stronger effect = lower value 1.02 | S. cerevisiae deletion strains, locus YNL183C, strain NPR1, stronger effect = lower value 1 | S. cerevisiae deletion strains, locus YNL209W, strain ssb2, stronger effect = lower value 0.972 | S. cerevisiae deletion strains, locus YNL233W, strain BNI4, stronger effect = lower value 1 | S. cerevisiae deletion strains, locus YNL248C, strain rpa49, stronger effect = lower value 0.916 | S. cerevisiae deletion strains, locus YNL250W, strain rad50, stronger effect = lower value 1.01 | S. cerevisiae deletion strains, locus YNL271C, strain bni1, stronger effect = lower value 0.985 | S. cerevisiae deletion strains, locus YNL298W, strain CLA4, stronger effect = lower value 0.975 | S. cerevisiae deletion strains, locus YNL307C, strain MCK1, stronger effect = lower value 1 | S. cerevisiae deletion strains, locus YNL322C, strain KRE1 (second series), stronger effect = lower value 0.972 | S. cerevisiae deletion strains, locus YNL322C, strain KRE1, stronger effect = lower value 1.01 | S. cerevisiae deletion strains, locus YNR049C, strain mso1, stronger effect = lower value 0.953 | S. cerevisiae deletion strains, locus YNR052C, strain pop2, stronger effect = lower value 1 | S. cerevisiae deletion strains, locus YOL006C, strain TOP1, stronger effect = lower value 1.08 | S. cerevisiae deletion strains, locus YOL012C, strain htz1 1.61 | S. cerevisiae deletion strains, locus YOL147C, strain pex11, stronger effect = lower value 0.992 | S. cerevisiae deletion strains, locus YOR001W, strain rrp6, stronger effect = lower value 1 | S. cerevisiae deletion strains, locus YOR061W, strain CKA2, stronger effect = lower value 1.01 | S. cerevisiae deletion strains, locus YOR069W, strain VPS5, stronger effect = lower value 1 | S. cerevisiae deletion strains, locus YOR070C, strain gyp1, stronger effect = lower value 0.979 | S. cerevisiae deletion strains, locus YOR080W, strain dia2, stronger effect = lower value 0.986 | S. cerevisiae deletion strains, locus YOR083W, strain WHI5, stronger effect = lower value 0.894 | S. cerevisiae deletion strains, locus YOR106W, strain vam3, stronger effect = lower value 0.951 | S. cerevisiae deletion strains, locus YOR136W, strain idh2, stronger effect = lower value 1 | S. cerevisiae deletion strains, locus YOR144C, strain elg1, stronger effect = lower value 0.998 | S. cerevisiae deletion strains, locus YOR184W, strain ser1, stronger effect = lower value 1.02 | S. cerevisiae deletion strains, locus YOR231W, strain MKK1, stronger effect = lower value 1.09 | S. cerevisiae deletion strains, locus YOR265W, strain rbl2, stronger effect = lower value 0.999 | S. cerevisiae deletion strains, locus YOR270C, strain vph1, stronger effect = lower value 0.936 | S. cerevisiae deletion strains, locus YOR290C, strain snf2, stronger effect = lower value 0.945 | S. cerevisiae deletion strains, locus YOR316C, strain cot1, stronger effect = lower value 0.995 | S. cerevisiae deletion strains, locus YPL051W, strain arl3, stronger effect = lower value 0.977 | S. cerevisiae deletion strains, locus YPL078C, strain atp4, stronger effect = lower value 0.937 | S. cerevisiae deletion strains, locus YPL106C, strain sse1, stronger effect = lower value 0.96 | S. cerevisiae deletion strains, locus YPL240C, strain hsp82, stronger effect = lower value 0.984 | S. cerevisiae deletion strains, locus YPL256C, strain CLN2, stronger effect = lower value 1.08 | S. cerevisiae deletion strains, locus YPR119W, strain clb2, stronger effect = lower value 0.992 | S. cerevisiae deletion strains, locus YPR141C, strain kar3, stronger effect = lower value 0.994 | S. cerevisiae deletion strains, locus YPR163C, strain tif3, stronger effect = lower value 1 | S. cerevisiae deletion strains, locus YPR167C, strain met16, stronger effect = lower value 0.998 | S. cerevisiae deletion strains, strain wtn01, stronger effect = lower value 0.99 | S. cerevisiae strains, strain wild type, stronger effect = lower value 1.01
